Screening results: PubChem BioAssay, National Center for Advancing Translational Sciences (NCATS)
RORgamma inh: ROR gamma (mouse) transcription inhibition. Drosophila S2 Gal4-RORgamma UAS-luciferase reporter, 20 h. P51450. 310,000 tested, 5.4% active. AID 2551. Potency, µM (doses to about 53.6 µM), for the others: top-dose activity change, negative = inhibition, actives largely listed as inhibitors; further: nearly all actives have a fitted effect of over 60% in size
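Luminescence from a UAS-regulated Photinus luciferase reporter in stably transfected Drosophila Schneider cells is measured; decreased signal marks ROR gamma inhibition. Fusion expression is induced by 700 uM copper sulfate for 20 hr.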
Gal4-VP16 FLuc: counter-screen for ROR gamma inhibitors: Gal4-VP16 reporter; AID 2546; 310,000 tested, 3.5% active; Drosophila S2 Gal4-VP16 UAS-luciferase, luminescence, 20 h; Potency, µM (titrated, usually from 53.6 µM), for inactives: at the highest dose activity, negative = inhibition, actives largely listed as inhibitors;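 further: Gal4-VP16 expression switched on by copper sulfate through the metallothionein promoter; nearly all actives have a fitted effect of over 50% in size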
Sfp PPTase inh: Sfp phosphopantetheinyl transferase inhibition. Q9F4F7. Biochemical Sfp PPTase activity, qHTS. Potency, µM, without a hit: largest response in the series, negative = inhibition, most hits filed as inhibitors. 310,000 tested, 3.5% active. AID 1490;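 further: the enzyme is Sfp with the accession as filed and its product quenches rhodamine fluorescence; 0% = enzyme reaction without inhibitor and -100% = no enzyme wells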
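Fluorescence-quenching assay: 15 nM Sfp-PPTase preincubated 15 min at room temperature with compound, then 5 uM rhodamine-CoA and 12.5 uM BHQ-2-labelled YbbR peptide added. Fluorescence (ex 525/em 598 nm) read at start and after 30 min; difference gives rate.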
PLK1 PBD block: blocks phosphopeptide binding to human PLK1 polo-box domain; P53350; 360,000 tested, 2.8% active; Plk1 PBD binding of FITC phosphopeptide, fluorescence polarization; AID 720504; Potency, µM, inactives show max response, negative = inhibition, hits mostly inhibitors; further: series mostly up to about 57 µM; nearly all actives have a fitted effect of over 65% in size
ALDH1A1 block: blocks purified human ALDH1A1 activity; P00352; Purified ALDH1A1, NADH fluorescence, propionaldehyde substrate; Potency, µM (series often up to 75.3 µM), without a hit: at the highest dose activity, negative = inhibition, usual class: inhibitors; 220,000 tested, 7.3% active; active means well fitted inhibition curve with a large enough effect, not every such curve was filed as active; inconclusive means small, poorly fitted or top-dose-only effect, or another doubt; inactive means no such curve, though single readings can be large or run the other way;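 further: plate controls were no enzyme wells and a reference inhibitor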
Target sequence (P00352 whole entry, looked up): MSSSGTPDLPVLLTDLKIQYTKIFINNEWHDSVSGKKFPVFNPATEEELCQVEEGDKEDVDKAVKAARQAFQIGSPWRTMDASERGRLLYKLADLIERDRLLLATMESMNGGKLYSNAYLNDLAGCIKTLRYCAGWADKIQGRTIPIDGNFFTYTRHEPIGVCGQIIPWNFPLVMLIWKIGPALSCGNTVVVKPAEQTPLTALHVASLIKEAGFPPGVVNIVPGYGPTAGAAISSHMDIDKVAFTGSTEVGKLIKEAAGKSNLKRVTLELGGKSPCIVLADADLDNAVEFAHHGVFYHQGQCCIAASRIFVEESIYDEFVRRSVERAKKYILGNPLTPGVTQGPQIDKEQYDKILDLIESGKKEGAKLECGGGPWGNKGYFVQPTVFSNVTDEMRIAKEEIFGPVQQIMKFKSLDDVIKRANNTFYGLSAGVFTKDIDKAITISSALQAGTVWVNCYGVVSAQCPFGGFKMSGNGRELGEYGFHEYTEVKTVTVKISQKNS
The depositor's hits bear a star; ? = inconclusive; · = no result given; [ ] = remark or other dose. In the library only some 12% were active in any assay of this set; here they are far more common. Unless noted, the call rests on the fitted dose curve; in most records, active means well fitted curve in the direction sought with a large enough effect; inconclusive means small, poorly fitted or top-dose-only effect, or another doubt; inactive means no such curve, though single readings can be large; an effect the other way counts as inactive or inconclusive. Unless noted, on the % scale 0 is the no-effect control and ±100 the full control effect; potency means the concentration at half of the fitted maximal effect.

SMILES | RORgamma inh | Gal4-VP16 FLuc | Sfp PPTase inh | PLK1 PBD block | ALDH1A1 block
NC(=O)C(c1ccccc1)(c1ccccc1)[C@@H]1CCN(CCc2ccc3c(c2)CCO3)C1 | -2% | 4% | 17% | · | ·
Cn1c(N)c(C(C[N+](=O)[O-])c2c(F)cccc2Cl)c(=O)n(C)c1=O (stereo unspecified) | ? | ? | 19% | -8% | ·
Cc1noc(C)c1CSc1nc2[nH]ncc2c(=O)n1-c1ccccc1 | 43% | -12% | 2% | -5% | 1.3µM*
O=C(CCCN1C(=O)/C(=C\c2ccccc2)SC1=S)Nc1cccc(C(=O)O)c1 | 0% | -26% | -2% | -28% | ·
CC(C)OC(=O)Cn1c(-c2ccccc2)c(-c2ccccc2)nnc1=O | · | · | 4% | 0% | ·
CO/N=C/c1c(C(=O)OC)nn(-c2ccccc2)c1Cl | 0% | 0% | 15% | 3.8µM* | 10%
O=C(c1cc2ccccc2oc1=O)N(Cc1cccs1)Cc1cccs1 | 42% | 6% | 6% | 15µM* | 11µM*
CCc1nnc(NC(=O)c2ccc(S(=O)(=O)N(CC)Cc3ccccc3)cc2)o1 | 0.1µM* | 0.11µM* | 19% | 3µM* | 18µM*
CCCCNC(C(=O)Nc1ccc(Cl)c([N+](=O)[O-])c1)c1ccccc1 (stereo unspecified) | -13% | -5% | ? | 11% | 5µM*
COc1ccc(CNS(=O)(=O)c2ccc(N3CCCC3)cc2Br)cc1 | · | · | · | 24µM* | ·
CCCOc1ccc(/C=C2/C(=O)ON=C2C)cc1OCC | -4% | -24% | ? | 1.7µM* | ·
CCOc1ccc2cc(C3CC(c4ccco4)=NN3S(C)(=O)=O)c(=O)[nH]c2c1 (stereo unspecified) | 28% | 21% | 22µM* | ? | ·
Cc1noc(C)c1-c1ccc2ncnc(N(C)Cc3ccco3)c2c1 | 13µM* | ? | -20% | · | 5%
Cc1cc(C)c2cc(CN(Cc3ccco3)C(=S)NCC3CCCO3)c(=O)[nH]c2c1 (stereo unspecified) | 25% | -6% | 20µM* | -27% | 25µM*
O=C(Nc1nnc(-c2ccc3c(c2)CCCC3)o1)C1COc2ccccc2O1 (stereo unspecified) | 3.5µM* | 7.9µM* | 10% | -30% | 14%
Cc1ccccc1C(=O)Nc1ccc2c(C#N)c3nc4ccccc4nc3n2c1 | -2% | -5% | 56µM* | -16% | ?
CC(C)CC(=O)/C(=C\c1ccc(Cl)cc1Cl)n1cncn1 | 4.5µM* | 5µM* | 32µM* | ? | 22µM*
O=C(N/N=C/c1ccc(OC(=O)c2cccs2)cc1)c1ccc(F)cc1 | ? | -29% | -7% | -9% | -1%
O=[N+]([O-])O[C@H]1CO[C@H]2[C@@H]1OC[C@H]2O | 9% | -3% | 7% | · | 9%
CCCc1ccc(OC(=O)c2ccc(O)cc2Cl)cc1 | 0.89µM* | 4µM* | 1% | -12% | 4%
O=C1CCCC2=C1C(c1ccco1)Nc1ccc(C(=O)c3ccccc3)cc1N2 (stereo unspecified) | 12% | -6% | -22% | -8% | 20µM*
O=C(N/N=C/c1cccc([N+](=O)[O-])c1)c1c[nH]c2ccccc12 | ? | -8% | 6% | -11% | ·
COc1cccc(C(=O)N2CCN(Cc3ccccc3Br)CC2)c1 | -22% | -2% | -38% | -4% | ·
CC(C)C[C@H]1CNC(=O)C(=O)N1CC1CCN(CC2CCC(C)CC2)CC1 (stereo partly specified) | · | · | · | -8% | ·
COc1ccc(C(=O)/C=C/Sc2nc3ccccc3o2)cc1 | ? | -17% | 1% | 0.75µM* | ·
SMILES | RORgamma inh | Gal4-VP16 FLuc | Sfp PPTase inh | PLK1 PBD block | ALDH1A1 block
CC12CCC(C1)C(C)(C)C2=O (stereo unspecified) | 1%[10 µM] | -3% | 19% | · | ·
S=C(Nc1ccccc1Oc1ccccc1)Nc1cccc(Cl)c1Cl | 13µM* | ? | -27% | -20% | ?
Cc1ccc2occ(/C=N/NC(=O)c3ccc(Cl)cc3)c(=O)c2c1 | -16% | -5% | 11% | -6% | ·
CC(=O)N1CC(=O)N=C1SCC(=O)Nc1nc(-c2ccccc2)c(-c2ccccc2)s1 | 7.1µM* | 7.9µM* | -9% | -9% | -13%
O=C(NCCN1CCN(Cc2ccccc2)CC1)C1c2ccccc2C(=O)N2CCc3ccccc3C12 (stereo unspecified) | 14% | -1% | 33% | -5% | 9%
NNC(=O)c1ccc(COc2cccc3ccccc23)cc1 | ? | ? | 1% | 2% | 7.9µM*
CC(C)(C)c1ccc(C(=O)c2c[nH]c(C(=O)NCC3CCCO3)c2)cc1 (stereo unspecified) | ? | 13µM* | 7% | 1% | -1%
CC(=O)N1CCC[C@@]2(CCN(Cc3cc(C(F)(F)F)cc(C(F)(F)F)c3)C2)C1 | 1% | -13% | 6% | · | 1%
O=C(NCc1n[nH]c(=S)n1-c1ccc(F)cc1)c1ccc(S(=O)(=O)N2CCOCC2)cc1 | 17% | 0% | 45µM* | ? | ?
COCC(=O)N1CCC2(CCCN(c3ccc(-c4ccccc4)cc3)C2)CC1 | 14% | 16% | -20% | · | ?
COc1cccc2sc(Nc3nnc(-c4ccccc4Cl)o3)nc12 | 2µM* | 2.5µM* | -1% | -24% | ?
O=C(Cn1ccc(NC(=O)OCc2ccccc2)nc1=O)NCCc1c[nH]c2ccccc12 | · | · | · | -6% | ·
O=C(CCN1CCOCC1)N/N=C/c1cc(Br)cc(Br)c1O | 1.4µM* | 5µM* | -2% | -11% | -1%
CCOc1nc(NC2CCCCC2)nc(NC(C)(C)C)n1 | ? | 16µM* | 11% | 0% | -6%
Cc1csc2c(N3CCN(C(=O)Nc4ccc(OC(F)(F)F)cc4)CC3)ncnc12 | ? | 13µM* | 11% | -8% | -9%
NNC(=O)c1cccc(COc2ccc3c(c2)CCC3)c1 | 3.2µM* | 5µM* | -6% | -10% | 6%
COC(=O)Nc1ccc2[nH]cc(CCNC(C)=O)c2c1 | -7% | -3% | 6% | · | 6%
CC1=C(C(=O)Nc2ccccc2)C(c2ccc(Cl)cc2)n2c(s/c(=C/c3cccc(OCC(=O)O)c3)c2=O)=N1 (stereo unspecified) | ? | -14%[10 µM] | 50µM* | ? | -3%
COc1ccccc1NC(=O)c1ccccc1NC(=O)c1ccccn1 | · | · | · | -4% | ·
Cc1cc(N2CCN(C)CC2)nc2ccc(NC(=S)N3CCN(c4ccccn4)CC3)cc12 | 7% | -12% | 8% | -3% | 13µM*
O=C(NC(=S)N(Cc1ccccc1)c1ccccn1)C1CC1 | 22% | -5% | -25% | 21µM* | ?
O=C1C(Cl)=C(NCCc2ccccc2)C(=O)N1CCc1ccccc1 | 17% | -10% | -5% | -7% | -2%
O=C1c2ccc([N+](=O)[O-])cc2C(=O)N1Cc1cccnc1 | 1.3µM* | -27% | 11% | -6% | ·
COc1ccc(CN2C(=O)CNC2=S)cc1 | -2% | -12% | 5% | -2% | ·
Cc1nnc(C)n1/N=C/c1ccc(-c2ccccc2Cl)o1 | -9% | 1% | -19% | ? | ·
C/C=C/c1cnc2c(c1)C(=O)N([C@H](C)CO)C[C@H](C)[C@@H](CN(C)C(=O)CN1CCOCC1)O2 | · | · | · | 10% | ·
Cc1nc(N(C)C2CCCCC2)c2nnn(Cc3ccc(F)cc3)c2n1 | · | · | · | 4% | ·
N=C1SCC(=O)N1c1ncc(Cc2ccc(F)cc2)s1 | 0.32µM* | 0.2µM* | -22% | -7% | 6%
CCOc1ccccc1NC(=O)Cn1nnc(C(=O)NCc2ccco2)c1N | 34% | -4% | -29% | -14% | 7%
